Results published in PubChem BioAssay AID2315 (National Center for Advancing Translational Sciences (NCATS), 2010).
The campaign covered roughly 290,000 compounds. About 27,000 (9.3%) were called active. Cut-off read from the data, not from the text of the source: active = inhibition mostly above about 28% (no sharp cut-off); inactive = mostly below about 43%. Only a selection was taken, and actives are over-represented in it overall.

Assay: A qHTS for Small Molecule Inhibitors of Shiga Toxin; note: 0% is about no effect
Conditions: Vero cells, Shiga toxin protein synthesis inhibition reporter; at 38.7 µM, active compounds read high
In the case of `Cc1ccc(C(=O)/C=C/Nc2ccc(S(=O)(=O)Nc3onc(C)c3C)cc2)cc1`, the inhibition is reported as 67.9% (active).
For `Brc1ccccc1C1Nc2cccc3cccc(c23)N1`, the inhibition was -2.7% (inactive).
For `CN(C)c1ccnc2sc(C(=O)c3ccccc3)c(N)c12`, the inhibition was 25.4% (active).
With `C=CCNC(=O)/C=C/c1ccc(C(C)C)cc1` the inhibition was 96.1% (active).
For `COc1ccc(NC(=O)CSc2ncnc3[nH]ncc23)cc1`, the inhibition was -13.5% (inactive).
In the case of `CCCC(=O)Nc1ccc(Cl)c(NC(=O)c2ccc(Br)o2)c1`, the inhibition is reported as -13.8% (inactive).
In the case of `COC(=O)c1ccc(NCC(=O)N2CCCCCC2)cc1`, the inhibition is reported as 110% (active).
With `O=C(c1cccc(S(=O)(=O)Nc2ccccc2Cl)c1)N1CCN(C(=O)c2ccco2)CC1` the inhibition was 10.9% (inactive).
In the case of `CC(C)(C)C(=O)CSc1nc2ccccc2o1`, the inhibition is reported as 113% (active).
For `CCOc1ccc(C(=O)Nc2cccc(-c3ccc4nncn4n3)c2)cc1`, the inhibition was 35.1% (inactive).
In the case of `COCCN1CCn2c(nc3cc(NS(C)(=O)=O)ccc32)C1`, the inhibition is reported as -2.98% (inactive).
For `COc1ccc(CNc2ncnc3ccccc23)cc1`, the inhibition was -14.9% (inactive).
With `O=C(NNC(=O)c1ccco1)Nc1ccccc1` the inhibition was 8.84% (inactive).
In the case of `Cc1nc(SCC(=O)NC2CCCC2)[nH]c(=O)c1C`, the inhibition is reported as -3% (inactive).
In the case of `Fc1ccc(COc2ccc(-c3nnco3)cc2)cc1`, the inhibition is reported as 63.9% (active).
For `O=C(CN1C(=O)COc2ccc(Cl)cc21)Nc1ccc(N2CCOCC2)cc1`, the inhibition was -16.6% (inactive).
For `COc1cc(CC(=O)NCc2cccs2)cc(OC)c1OC`, the inhibition was -11.7% (inactive).
For `CN(Cc1ccccc1)S(=O)(=O)c1nnc(NC(=O)c2ccccc2F)s1`, the inhibition was -6.12% (inactive).
In the case of `O=c1[nH]c2ccc(S(=O)(=O)N3CCCC3)cc2[nH]1`, the inhibition is reported as -12.3% (inactive).
In the case of `Cc1noc(C)c1COc1cccc(C(=O)Nc2cccnc2)c1`, the inhibition is reported as -6.89% (inactive).
For `Cc1cccc2c1N(CCOc1ccccc1)C(=O)C2=O`, the inhibition was -13.4% (inactive).
For `CN1CCN(NC(=O)Nc2ccc(Br)cc2)CC1`, the inhibition was 24.3% (inactive).
For `NS(=O)(=O)c1ccc(CCNC(=O)CNC(=O)Cc2ccccc2)cc1`, the inhibition was -4.55% (inactive).
For `CCn1ccnc1CN(C)C(=O)c1cc(COc2ccc(-n3cncn3)cc2)on1`, the inhibition was 13.3% (inactive).
In the case of `Cc1cc(C)c(OCC(=O)N(Cc2cccs2)C2CCS(=O)(=O)C2)c(C)c1` (configuration not stated), the inhibition is reported as 12.7% (inactive).
For `O=C(N[C@@H](Cc1ccccc1)C(=O)OCc1ccccc1)c1nc[nH]c1C(=O)N[C@@H](Cc1ccccc1)C(=O)OCc1ccccc1`, the inhibition was -7.22% (inactive).
For `CCOC(=O)c1cnc(Nc2nc3ccccc3o2)nc1CSC(=S)N1CCCCC1`, the inhibition was 36.8% (inactive).
